The source of these data is ChEMBL document CHEMBL1961873, “Compounds: GSK PKIS; Assays: Nanosyn kinase panel” (2012).

In assay [1] the target is T1, Tyrosine-protein kinase ITK/TSK (Homo sapiens) (UniProt Q08881).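 Also: values are mean percent inhibition of ITK from the GSK PKIS screen.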
T1 sequence (whole entry): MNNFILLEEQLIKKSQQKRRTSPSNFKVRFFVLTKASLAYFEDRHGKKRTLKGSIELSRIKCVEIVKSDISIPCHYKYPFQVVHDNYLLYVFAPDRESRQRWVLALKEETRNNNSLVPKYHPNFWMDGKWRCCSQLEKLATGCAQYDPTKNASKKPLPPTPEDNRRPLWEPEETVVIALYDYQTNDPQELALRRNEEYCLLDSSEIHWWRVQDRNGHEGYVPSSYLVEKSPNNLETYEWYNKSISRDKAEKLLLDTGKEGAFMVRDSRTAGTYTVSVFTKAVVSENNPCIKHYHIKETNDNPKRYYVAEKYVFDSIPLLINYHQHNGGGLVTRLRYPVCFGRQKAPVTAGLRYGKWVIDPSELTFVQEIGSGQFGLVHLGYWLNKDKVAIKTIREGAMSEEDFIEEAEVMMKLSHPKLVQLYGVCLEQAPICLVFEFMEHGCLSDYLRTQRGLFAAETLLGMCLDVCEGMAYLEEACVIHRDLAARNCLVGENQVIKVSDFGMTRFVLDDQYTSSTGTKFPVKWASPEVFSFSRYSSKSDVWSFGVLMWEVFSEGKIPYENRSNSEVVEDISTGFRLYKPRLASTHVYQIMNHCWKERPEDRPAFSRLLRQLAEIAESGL
Conditions: at 1 µM.

In assay [2] the target is Tyrosine-protein kinase JAK1 (Homo sapiens) (UniProt P23458). Conditions: at 0.1 µM.
Chain of Tyrosine-protein kinase JAK1 (Homo sapiens) (P23458 whole entry): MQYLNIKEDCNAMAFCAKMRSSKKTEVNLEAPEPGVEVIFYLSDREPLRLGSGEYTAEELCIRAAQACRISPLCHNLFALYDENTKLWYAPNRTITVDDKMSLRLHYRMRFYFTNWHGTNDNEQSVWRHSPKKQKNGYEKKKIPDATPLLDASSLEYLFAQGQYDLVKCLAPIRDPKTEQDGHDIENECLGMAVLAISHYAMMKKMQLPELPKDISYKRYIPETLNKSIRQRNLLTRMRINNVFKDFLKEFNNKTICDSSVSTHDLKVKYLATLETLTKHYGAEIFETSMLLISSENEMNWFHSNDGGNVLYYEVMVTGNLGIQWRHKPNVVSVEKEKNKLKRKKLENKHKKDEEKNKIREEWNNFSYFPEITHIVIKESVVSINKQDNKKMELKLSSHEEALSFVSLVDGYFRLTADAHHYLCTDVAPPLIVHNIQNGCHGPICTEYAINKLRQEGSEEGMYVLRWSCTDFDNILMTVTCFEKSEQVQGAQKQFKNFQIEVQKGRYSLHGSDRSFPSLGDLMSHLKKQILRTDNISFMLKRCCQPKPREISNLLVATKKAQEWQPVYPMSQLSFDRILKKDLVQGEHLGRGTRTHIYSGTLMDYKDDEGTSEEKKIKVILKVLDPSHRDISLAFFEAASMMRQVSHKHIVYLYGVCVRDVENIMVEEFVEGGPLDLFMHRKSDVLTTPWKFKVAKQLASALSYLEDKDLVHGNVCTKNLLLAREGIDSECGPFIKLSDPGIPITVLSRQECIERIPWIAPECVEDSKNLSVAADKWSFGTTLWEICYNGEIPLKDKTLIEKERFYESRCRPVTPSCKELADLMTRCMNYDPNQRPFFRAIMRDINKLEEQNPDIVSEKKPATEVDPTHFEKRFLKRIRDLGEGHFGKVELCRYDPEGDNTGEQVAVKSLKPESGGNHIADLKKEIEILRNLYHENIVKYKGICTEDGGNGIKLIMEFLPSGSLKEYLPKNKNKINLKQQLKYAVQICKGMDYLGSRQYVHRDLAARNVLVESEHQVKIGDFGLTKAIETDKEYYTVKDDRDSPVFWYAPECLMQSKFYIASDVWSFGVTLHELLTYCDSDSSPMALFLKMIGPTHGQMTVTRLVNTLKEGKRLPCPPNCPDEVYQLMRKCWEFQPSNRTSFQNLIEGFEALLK
Assay [3] has the same target. The note with it: at 1 µM.
Assay [4] deals with Tyrosine-protein kinase JAK2 (Homo sapiens) (UniProt O60674). Conditions: at 0.1 µM.
Chain of Tyrosine-protein kinase JAK2 (Homo sapiens) (O60674 whole entry): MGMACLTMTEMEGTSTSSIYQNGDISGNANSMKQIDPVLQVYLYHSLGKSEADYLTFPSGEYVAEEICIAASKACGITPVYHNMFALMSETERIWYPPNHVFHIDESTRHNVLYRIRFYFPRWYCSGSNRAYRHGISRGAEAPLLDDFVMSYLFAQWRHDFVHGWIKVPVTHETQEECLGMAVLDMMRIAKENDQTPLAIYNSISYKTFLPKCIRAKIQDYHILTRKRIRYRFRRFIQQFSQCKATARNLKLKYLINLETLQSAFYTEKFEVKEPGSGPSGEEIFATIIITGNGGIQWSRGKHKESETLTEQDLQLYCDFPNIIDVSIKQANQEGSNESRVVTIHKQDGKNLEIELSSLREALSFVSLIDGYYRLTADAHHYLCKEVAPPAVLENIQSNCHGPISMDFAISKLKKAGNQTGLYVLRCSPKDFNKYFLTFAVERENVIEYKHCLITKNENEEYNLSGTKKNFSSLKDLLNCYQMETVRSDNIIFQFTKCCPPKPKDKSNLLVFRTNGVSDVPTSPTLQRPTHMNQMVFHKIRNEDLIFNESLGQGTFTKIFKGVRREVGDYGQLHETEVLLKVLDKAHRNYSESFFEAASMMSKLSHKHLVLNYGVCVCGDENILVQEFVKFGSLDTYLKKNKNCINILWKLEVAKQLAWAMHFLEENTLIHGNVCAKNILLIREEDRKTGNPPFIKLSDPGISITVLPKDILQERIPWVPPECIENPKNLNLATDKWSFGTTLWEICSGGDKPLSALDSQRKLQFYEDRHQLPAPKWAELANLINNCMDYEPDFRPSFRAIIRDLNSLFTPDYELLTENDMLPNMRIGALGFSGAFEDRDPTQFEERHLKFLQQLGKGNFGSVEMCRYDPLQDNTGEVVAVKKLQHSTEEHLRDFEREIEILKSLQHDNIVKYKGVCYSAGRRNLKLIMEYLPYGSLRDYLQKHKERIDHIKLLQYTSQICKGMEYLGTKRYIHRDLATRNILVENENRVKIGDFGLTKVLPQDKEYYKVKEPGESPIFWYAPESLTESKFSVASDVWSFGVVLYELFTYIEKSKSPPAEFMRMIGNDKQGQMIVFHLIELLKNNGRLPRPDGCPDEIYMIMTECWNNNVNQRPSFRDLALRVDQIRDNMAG
Assay [5] has the same target. Conditions: at 1 µM.
The target in assay [6] is T2, Tyrosine-protein kinase JAK3 (Homo sapiens) (UniProt P52333).
T2 sequence (whole entry): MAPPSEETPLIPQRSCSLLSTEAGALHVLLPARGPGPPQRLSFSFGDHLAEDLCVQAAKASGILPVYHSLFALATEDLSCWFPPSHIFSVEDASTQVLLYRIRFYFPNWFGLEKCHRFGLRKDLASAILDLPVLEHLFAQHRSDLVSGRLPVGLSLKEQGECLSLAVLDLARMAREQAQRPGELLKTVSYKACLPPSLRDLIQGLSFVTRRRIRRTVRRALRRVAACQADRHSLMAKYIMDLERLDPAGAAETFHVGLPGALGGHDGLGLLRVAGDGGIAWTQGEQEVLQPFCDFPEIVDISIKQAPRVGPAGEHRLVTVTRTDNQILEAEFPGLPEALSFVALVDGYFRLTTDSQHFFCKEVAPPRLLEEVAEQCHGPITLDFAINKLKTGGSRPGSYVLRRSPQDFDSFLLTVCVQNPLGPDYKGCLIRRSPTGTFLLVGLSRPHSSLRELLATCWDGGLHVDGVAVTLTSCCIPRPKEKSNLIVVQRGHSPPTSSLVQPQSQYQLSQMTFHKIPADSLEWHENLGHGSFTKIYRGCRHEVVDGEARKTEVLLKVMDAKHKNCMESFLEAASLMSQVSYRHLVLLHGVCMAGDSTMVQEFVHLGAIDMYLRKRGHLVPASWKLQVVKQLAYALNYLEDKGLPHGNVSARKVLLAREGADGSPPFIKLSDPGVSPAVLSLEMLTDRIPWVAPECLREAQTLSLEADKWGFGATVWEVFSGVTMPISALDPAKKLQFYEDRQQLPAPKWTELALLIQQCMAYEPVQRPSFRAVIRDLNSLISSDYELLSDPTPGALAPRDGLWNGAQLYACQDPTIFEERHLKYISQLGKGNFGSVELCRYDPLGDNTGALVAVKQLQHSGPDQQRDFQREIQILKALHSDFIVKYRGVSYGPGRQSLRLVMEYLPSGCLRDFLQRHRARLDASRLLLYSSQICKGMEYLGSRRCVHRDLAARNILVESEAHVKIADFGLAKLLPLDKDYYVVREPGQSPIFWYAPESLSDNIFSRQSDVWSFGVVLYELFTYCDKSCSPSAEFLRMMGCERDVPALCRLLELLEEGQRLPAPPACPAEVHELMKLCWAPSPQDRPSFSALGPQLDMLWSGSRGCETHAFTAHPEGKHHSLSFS
The note with it: at 0.1 µM.

For assay [7], the target named is T2, Tyrosine-protein kinase JAK3 (Homo sapiens). Conditions: at 1 µM.
The target of assay [8] is Vascular endothelial growth factor receptor 2 (Homo sapiens) (UniProt P35968). Conditions: at 0.1 µM.
For assay [9] the target is unchanged. Conditions: at 1 µM.
Assay [10] addresses Mast/stem cell growth factor receptor Kit (Homo sapiens) (UniProt P10721). The note with it: at 0.1 µM.
Assay [11] shares this target. The note with it: at 1 µM.
Assay [12] has as its system Mast/stem cell growth factor receptor Kit (Homo sapiens), P10721 [D816V]. The note with it: at 0.1 µM.
Assay [13] has the same test system. The note with it: at 1 µM.
In assay [14] the test system is Mast/stem cell growth factor receptor Kit (Homo sapiens), P10721 [T670I]. The note with it: at 0.1 µM.
Chain of Mast/stem cell growth factor receptor Kit (Homo sapiens), P10721 [T670I] (P10721 whole entry T670I): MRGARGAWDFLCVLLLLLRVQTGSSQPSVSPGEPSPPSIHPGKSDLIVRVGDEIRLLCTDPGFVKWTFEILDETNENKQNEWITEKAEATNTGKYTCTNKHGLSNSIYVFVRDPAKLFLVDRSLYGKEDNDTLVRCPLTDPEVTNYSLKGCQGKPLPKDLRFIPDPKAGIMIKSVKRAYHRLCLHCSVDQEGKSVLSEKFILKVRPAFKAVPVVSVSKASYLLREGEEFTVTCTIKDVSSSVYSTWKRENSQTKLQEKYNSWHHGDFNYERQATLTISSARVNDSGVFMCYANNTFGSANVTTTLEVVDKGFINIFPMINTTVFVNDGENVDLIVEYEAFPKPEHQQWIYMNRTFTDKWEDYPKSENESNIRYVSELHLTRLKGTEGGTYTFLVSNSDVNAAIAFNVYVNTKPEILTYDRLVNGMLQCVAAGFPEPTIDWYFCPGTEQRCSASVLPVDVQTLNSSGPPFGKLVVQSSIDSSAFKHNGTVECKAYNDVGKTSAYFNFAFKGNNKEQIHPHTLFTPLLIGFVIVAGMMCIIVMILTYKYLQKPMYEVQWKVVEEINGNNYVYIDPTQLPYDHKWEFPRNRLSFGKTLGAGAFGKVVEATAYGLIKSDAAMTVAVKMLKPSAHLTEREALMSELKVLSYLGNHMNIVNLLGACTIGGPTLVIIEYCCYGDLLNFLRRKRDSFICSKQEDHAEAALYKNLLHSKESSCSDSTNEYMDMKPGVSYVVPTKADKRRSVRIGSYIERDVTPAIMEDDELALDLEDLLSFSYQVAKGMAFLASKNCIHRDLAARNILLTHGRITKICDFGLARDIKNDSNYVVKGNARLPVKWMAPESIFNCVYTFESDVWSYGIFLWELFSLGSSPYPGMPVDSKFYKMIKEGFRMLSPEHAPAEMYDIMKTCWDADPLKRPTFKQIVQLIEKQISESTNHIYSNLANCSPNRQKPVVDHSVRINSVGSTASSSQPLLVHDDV
Assay [15] has the same test system. Conditions: at 1 µM.
Assay [16] has as its system Mast/stem cell growth factor receptor Kit (Homo sapiens), P10721 [V560G]. Conditions: at 0.1 µM.
Assay [17] shares this test system. The note with it: at 1 µM.
For assay [18], the target named is Tyrosine-protein kinase Lck (Homo sapiens) (UniProt P06239). The note with it: at 0.1 µM.
Chain of Tyrosine-protein kinase Lck (Homo sapiens) (P06239 2-509 limits assumed): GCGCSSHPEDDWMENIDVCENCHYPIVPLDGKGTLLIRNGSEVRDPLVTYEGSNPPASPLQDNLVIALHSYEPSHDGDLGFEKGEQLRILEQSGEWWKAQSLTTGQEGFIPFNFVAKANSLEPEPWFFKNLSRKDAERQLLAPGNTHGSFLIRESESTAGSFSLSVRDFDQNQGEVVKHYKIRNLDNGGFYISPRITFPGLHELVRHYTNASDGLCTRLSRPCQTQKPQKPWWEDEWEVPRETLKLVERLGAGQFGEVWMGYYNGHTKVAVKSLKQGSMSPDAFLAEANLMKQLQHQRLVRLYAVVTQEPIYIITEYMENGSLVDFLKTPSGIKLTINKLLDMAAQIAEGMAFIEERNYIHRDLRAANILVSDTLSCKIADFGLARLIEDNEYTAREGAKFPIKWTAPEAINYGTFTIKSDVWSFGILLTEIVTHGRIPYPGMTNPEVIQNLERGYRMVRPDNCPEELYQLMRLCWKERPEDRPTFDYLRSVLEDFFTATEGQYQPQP
Assay [19] has the same target. The note with it: at 1 µM.
Assay [20] has as its target Leukocyte tyrosine kinase receptor (Homo sapiens) (UniProt P29376). The note with it: at 0.1 µM.

Chain of Mast/stem cell growth factor receptor Kit (Homo sapiens), P10721 [D816V] (P10721 whole entry D816V): as the sequence (P10721 whole entry T670I) above, with I670T, D816V counted along it
Chain of Mast/stem cell growth factor receptor Kit (Homo sapiens) (P10721 whole entry): as the sequence (P10721 whole entry T670I) above, with I670T counted along it
Chain of Mast/stem cell growth factor receptor Kit (Homo sapiens), P10721 [V560G] (P10721 whole entry V560G): as the sequence (P10721 whole entry T670I) above, with V560G, I670T counted along it
Chain of Leukocyte tyrosine kinase receptor (Homo sapiens) (P29376 whole entry): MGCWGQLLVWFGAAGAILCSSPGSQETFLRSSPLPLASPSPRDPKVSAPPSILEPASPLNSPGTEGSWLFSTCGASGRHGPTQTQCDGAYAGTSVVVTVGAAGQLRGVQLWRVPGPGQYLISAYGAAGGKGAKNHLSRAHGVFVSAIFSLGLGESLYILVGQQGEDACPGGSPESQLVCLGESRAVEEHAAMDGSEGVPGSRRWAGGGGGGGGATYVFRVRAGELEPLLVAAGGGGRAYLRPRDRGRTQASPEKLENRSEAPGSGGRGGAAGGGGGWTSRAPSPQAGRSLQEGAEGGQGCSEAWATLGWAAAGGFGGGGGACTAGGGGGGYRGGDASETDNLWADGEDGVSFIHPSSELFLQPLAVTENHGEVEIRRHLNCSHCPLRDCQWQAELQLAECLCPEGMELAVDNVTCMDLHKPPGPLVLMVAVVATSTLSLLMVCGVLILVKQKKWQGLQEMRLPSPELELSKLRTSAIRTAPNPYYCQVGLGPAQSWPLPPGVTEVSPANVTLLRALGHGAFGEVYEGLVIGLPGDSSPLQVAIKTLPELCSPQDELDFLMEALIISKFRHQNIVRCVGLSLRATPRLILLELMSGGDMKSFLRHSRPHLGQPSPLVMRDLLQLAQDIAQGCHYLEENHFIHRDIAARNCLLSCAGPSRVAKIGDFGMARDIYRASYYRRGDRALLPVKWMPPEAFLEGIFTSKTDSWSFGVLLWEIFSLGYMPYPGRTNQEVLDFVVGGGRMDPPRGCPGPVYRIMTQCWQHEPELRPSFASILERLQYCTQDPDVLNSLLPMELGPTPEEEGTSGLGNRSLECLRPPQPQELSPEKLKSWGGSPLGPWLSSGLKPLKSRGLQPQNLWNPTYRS

Take `CCS(=O)(=O)c1ccc(OC)c(Nc2ncc(-c3cccc(F)c3)o2)c1`: the inhibition (commonly the drop in the measured response relative to a control, in per cent) in assay [1] was 6.38%; in assay [2], 7.39%; in assay [3], 10.4%; in assay [4], 3.25%; in assay [5], 2.43%; in assay [6] it was -1.97%. Also, the inhibition in assay [7] worked out at 0.45%; in [8], 46.8%; in [9], 77%; in [10], 74.7%; in assay [11], 97%; in assay [12], 4.96%. For the same compound, the inhibition in assay [13] stood at 9.62%; in [14], 19.7%; in assay [15], 81.3%; in assay [16], 0.05%; in assay [17] it was 34.1%; in assay [18] it was 20.4%. For the same compound, the results for the inhibition in assay [19] and in [20] were 64.1% and 7.85%, respectively.
On to `CCS(=O)(=O)c1ccc(OC)c(Nc2ncc(-c3cccc(C(C)=O)c3)o2)c1`, for which the inhibition in assay [1] was 2.71%; in assay [2] it was 0.61%; in assay [3], 6.56%; in [4], 0.16%; in assay [5] it was 1.8%; in assay [6], -1.13%. For the same compound, the inhibition stood at 1.72% in assay [7]; 16.4% in assay [8]; 58.9% in assay [9]; 19.7% in assay [10]; 71.4% in assay [11]; 5.74% in assay [12]. In addition, the inhibition in assay [13] was 12.1%; in assay [14] it was -0.79%; in [15] it was 10.7%; in assay [16], 3.47%; in [17], 13%; in assay [18], 2.7%. Moreover, the inhibition in assay [19] came out at 25.4%; in assay [20], 2.87%.
Turning to `CN(C)CCNC(=O)Nc1ccc(N(C)c2ccnc(Nc3ccc(CS(C)(=O)=O)cc3)n2)cc1`, the inhibition was 3.84% in assay [1]; 3.89% in assay [2]; -1.93% in assay [3]; 1.46% in assay [4]; 3.2% in [5]; -1.47% in [6]. The inhibition was -0.17% in [7]; 7.04% in assay [8]; 18.9% in assay [9]; 13.9% in assay [10]; 57.6% in [11]; 3.66% in assay [12]. The inhibition in [13] turned out to be 3.76%; in [14] it was 4.26%; in assay [15], 6.89%; in assay [16], 11.7%; in [17] it was 54.1%; in assay [18] it was 3.05%. Further, the values for the inhibition in [19] and in [20] were 8.53% and 3.62%, respectively.
In the case of `CS(=O)(=O)Nc1ccc(-c2cc(-c3ccccc3)cc(C(N)=O)c2N)cc1`, the inhibition in assay [1] was 0.76%; in [2], 0.16%; in assay [3] it was 2.62%; in [4], 0.9%; in assay [5], 3.86%; in assay [6] it was -0.01%. For the same compound, the inhibition is 0.58% in assay [7]; 1.74% in [8]; 4.53% in assay [9]; 3.8% in assay [10]; 21% in assay [11]; -0.43% in [12]. For the same compound, the inhibition is -0.86% in [13]; -1.07% in assay [14]; 4.26% in assay [15]; -0.45% in [16]; -2.55% in assay [17]; 1.3% in [18]. The results for the inhibition in assay [19] and in [20] were 2.43% and 2.46%, respectively.
As for `FC(F)(F)CNc1nccc(-c2cnn3ncccc23)n1`, the inhibition in assay [1] was 1%; in assay [2], 1.9%; in assay [3] it was 2.18%; in assay [4] it was 1.39%; in assay [5], -0.82%; in assay [6] it was -1.54%. The inhibition is -1.63% in assay [7]; 2.14% in assay [8]; 4.88% in assay [9]; 2.28% in assay [10]; 3.6% in assay [11]; 0.88% in [12]. The inhibition is 2.79% in [13]; 0.67% in [14]; 0.91% in assay [15]; -2.94% in assay [16]; 0.4% in assay [17]; 1.7% in [18]. In addition, the inhibition was 3.74% in [19] and 2.72% in [20].
Take `COc1cc(Nc2ncc(-c3ccccc3)o2)cc(OC)c1`: the inhibition in assay [1] was 3.63%; in assay [2], -0.99%; in assay [3] it was 5.5%; in assay [4], 2.04%; in [5], 1.78%; in [6] it was -3.48%. Besides, the inhibition in assay [7] is -1.92%; in assay [8], 6.74%; in assay [9], 19.3%; in assay [10], 78.5%; in [11], 97.2%; in assay [12], 3.13%. The inhibition in [13] stood at 2.77%; in assay [14], 21.6%; in [15], 81.7%; in [16], 33.6%; in assay [17], 83.5%; in [18], 2.6%. Moreover, the results for the inhibition in [19] and in assay [20] were 14.5% and 4.67%, respectively.
